# According to the supplement of paper PMC3334620:
# Whole data set: some 33,000 sequences, median “E-score (-0.5 to 0.5)” near -0.0034, cut for the highest 2% near 0.25. This excerpt belongs to a sample that is enriched for the highest values.
# Target: T1, Yap3 (UniProt P38749)
# T1 sequence: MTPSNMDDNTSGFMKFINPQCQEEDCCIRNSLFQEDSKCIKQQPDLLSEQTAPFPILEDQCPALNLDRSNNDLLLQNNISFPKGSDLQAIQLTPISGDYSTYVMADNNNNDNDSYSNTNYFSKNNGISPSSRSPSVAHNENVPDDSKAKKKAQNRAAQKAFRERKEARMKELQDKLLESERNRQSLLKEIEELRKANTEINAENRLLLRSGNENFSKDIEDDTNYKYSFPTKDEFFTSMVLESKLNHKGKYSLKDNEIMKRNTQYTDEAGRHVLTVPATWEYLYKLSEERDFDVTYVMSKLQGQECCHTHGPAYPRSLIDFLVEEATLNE
# Experiment: PBM E-score (8-mer binding enrichment) (E-score (-0.5 to 0.5)); higher = stronger / more preferred TF binding
# Conditions: protein concentration: 100 nM; construct: GST-full length
# Protocol: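 Universal 'all 10-mer' protein binding microarrays (Agilent AMADID 015681) probed with GST-tagged S. cerevisiae TFs (full-length or DBD) made by in vitro transcription/translation (PURExpress), about 100-200 nM. Bound TF was detected with fluorescent anti-GST. Each ungapped 8-mer (which stands for itself and its reverse complement) is scored by the PBM enrichment score (E-score), a modified Wilcoxon-Mann-Whitney statistic from -0.5 to +0.5, computed with the Universal PBM Analysis Suite. Scale: above 0.35 generally sequence-specific binding.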
row,Sequence,PBM E-score
1,AATCCGGA,0.256
2,ATACGTAT,0.296
3,TACAGCTA,-0.115
4,CTAGTATC,0.0604
5,AGTTAATC,0.0976
6,GAGTAATC,0.103
7,AAGAACAA,0.267
8,ACCATATC,0.0587
9,ACATGTAT,0.262
10,CTTACGTC,0.0927
11,ACGCGTTA,0.0763
12,AATTTAAG,0.106
13,AGAGGAAG,-0.0758
14,AAGACAAC,0.267
15,CCATATTA,0.24
16,ACATCCTC,-0.0125
17,ATCTTGCA,0.151
18,AAGGGGCA,-0.105
19,AATGCAGT,0.0696
20,ACACTCGT,0.00445
21,GCAATTAC,0.102
22,AACGGAAG,0.2
23,ACATATAT,0.123
24,ACACTTGC,0.0282
25,CGCCAACC,-0.193

row,Sequence,PBM E-score
1,AGTGAGTA,0.271
2,AACATAAT,0.334
3,AGACATAA,0.136
4,ATTTAGTA,0.289
5,ACAATTAC,0.203
6,GTACAAGA,0.0226
7,ACTACACG,0.0255
8,AAGGTAAC,0.121
9,ATTAATAA,0.405
10,CTCCAACA,0.141
11,CAAAACTA,0.223
12,GCTCCTAA,-0.265
13,GGGATTAC,0.00382
14,CCTGGTGC,-0.102
15,AATCAATG,0.2
16,ACCAATTG,-0.0264
17,ATATGGAG,0.264
18,ACCAAAAA,0.277
19,AACTTCGG,0.13
20,AGAATTAT,0.197
21,CATTTCCC,0.293
22,ATATTAAG,0.0834
23,GCGCCCAC,-0.0948
24,ATTTAATA,0.302
25,GGCCCCCC,-0.461

row,Sequence,PBM E-score
1,AATGCAAC,0.104
2,TTATATAA,0.418
3,AATAGCTA,0.0193
4,AACGGAAA,0.171
5,TTACATAA,0.416
6,GTCGGAAA,0.263
7,CTGCCCTA,-0.132
8,AAATAATT,0.287
9,CTTAGTCA,0.373
10,TGACATAA,0.3
11,AGTAATAA,0.254
12,ACAGACAC,-0.0498
13,AAGTTATT,0.174
14,AATATGGC,0.0119
15,AATATAAA,0.282
16,CATTTTAG,0.121
17,CAGTCTAC,-0.192
18,AAGTACTT,-0.202
19,ACCTTCAG,-0.0617
20,AACGCGCT,-0.012
21,ATGTAGTA,0.237
22,GTTTGAGA,-0.0917
23,ACTTATTC,0.162
24,ATAATACA,0.357
25,GCTACTAA,0.138

row,Sequence,PBM E-score
1,AAATTACC,0.235
2,GCCTGCCC,-0.297
3,ACTAATTG,0.167
4,ACGATTAA,0.0578
5,GCACGTAA,0.0393
6,ATATGATC,0.294
7,ATTATATC,0.16
8,CTGATTAA,0.203
9,ACTTAGTG,-0.0604
10,CTACGTAA,0.135
11,AAAATAAA,0.204
12,ATACATCA,0.207
13,ATAATTAC,0.333
14,TGAGCTCA,0.0969
15,GAAGCTAA,-0.136
16,CGGATTGC,0.0717
17,AATTTATG,0.252
18,ATCAATTG,0.159
19,CGACCGCG,-0.129
20,ACATCCAT,0.0624
21,ACTATAAA,0.237
22,AAATTATG,0.208
23,ATGTGGAC,-0.0215
24,GCGTAATA,0.305
25,CAAACGAA,0.0114

row,Sequence,PBM E-score
1,GAGGACGC,-0.1
2,ACATTAGT,0.0888
3,CTACCATA,0.152
4,GCGTCTCC,-0.0737
5,AATTAGTC,0.303
6,AAAGATGA,0.144
7,CACTCGAC,-0.0984
8,ATGGATAG,0.0546
9,CTTTGACC,0.0628
10,TTGGCCAA,-0.0814
11,CAGACAAC,0.0898
12,ACGATACC,0.157
13,GGCTTGAC,0.0242
14,AATAGTTC,0.156
15,ATGGTAAT,0.128
16,AATGGAGG,-0.119
17,CAATTATG,0.214
18,ATCCAGTG,0.0972
19,ACGGAAAA,0.107
20,GCTATTAC,0.137
21,CAGAACAA,0.248
22,CGTGGATA,-0.0137
23,TCACGTAA,0.359
24,CCTAACAG,0.0154
25,AGTCGACG,0.23

row,Sequence,PBM E-score
1,ATTATCTG,0.119
2,CGTTTATA,0.28
3,AGACGCCG,-0.0447
4,ATTATTAA,0.378
5,ATTTTAAA,0.282
6,TTACAAAA,0.256
7,AGAATTAG,0.0612
8,GCGAAGGA,-0.201
9,ATAATTCA,0.282
10,ATCTGCGG,-0.0331
11,CGCGTAAG,0.158
12,ATTGTTAG,0.153
13,CTGCTGGA,-0.158
14,ATTATCGA,0.132
15,AAAGGTAA,0.0127
16,CATACGAC,0.0835
17,GAAGTCGA,0.0787
18,ACTTATAG,-0.0355
19,ATGGTATC,0.175
20,CTCTAATC,-0.0693
21,CATGTAAA,0.0358
22,CGGCAGGC,-0.189
23,AATGCCAG,-0.00344
24,GATGCGAA,0.057
25,CTAAGCAA,-0.0294

row,Sequence,PBM E-score
1,CCATTGTC,0.0818
2,CAAAATTA,0.163
3,CATTAGTA,0.289
4,AGCTTTAA,0.0942
5,AGAAGGTA,0.28
6,GCAAAGAA,0.0916
7,AGGATGAA,0.0231
8,GCTATATA,0.101
9,CCAAAATA,0.211
10,GTTAATGA,0.133
11,CTGTATAA,0.13
12,CCTTATTC,0.0232
13,AGTCATGG,0.0946
14,GATATGCC,-0.0864
15,GAACCAAA,-0.0377
16,GGTTTTCA,0.0332
17,GTATAAGA,0.0832
18,AGCTGTCG,-0.197
19,ACGTGAAA,0.211
20,AGCCGTGC,-0.233
21,CTAATAAA,0.178
22,AAACTAAG,0.186
